PubChem BioAssay (EPA / NIEHS)
The source made the active and inactive calls. The calls were made as follows: active = hit-call score of the fitted dose curve at least 0.9, where 1 is the maximum; inactive = score below 0.9.

How the values were obtained:
[1] = read-out: Transforming growth factor beta 1 (TGFb1), TGFB1 (gene 7040); test: BSK_KF3CT_TGFb1: BioMAP Diversity Plus: KF3CT Assay for Transforming growth factor beta 1 (TGFb1) Biomarker Activity (AID 2283072); settings: primary human keratinocytes with fibroblasts; actives raise or lower the signal
In short: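 Read-out: ELISA for TGF-b1 in keratinocyte/foreskin fibroblast human skin co-culture, 24 h after dosing; bidirectional curve fit vs DMSO baseline; gain or loss of signal scored.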

[2] = read-out: C-C motif chemokine 2 (Homo sapiens) (UniProt P13500); test: BSK_KF3CT_MCP1: BioMAP Diversity Plus: KF3CT Assay for Monocyte Chemoattractant Protein 1 (MCP1/CCL2) Biomarker Activity (AID 2283073); settings: primary human keratinocytes with fibroblasts; actives raise or lower the signal
In short: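 Keratinocytes and foreskin fibroblasts were co-cultured, dosed with chemical, and sampled 24 h later. MCP-1 was quantified by ELISA, and the endpoint was analyzed with bidirectional fitting using DMSO as negative control.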

[3] = read-out: Matrix Metallopeptidase 9 (MMP9), MMP9 (gene 4318); test: BSK_KF3CT_MMP9: BioMAP Diversity Plus: KF3CT Assay for Matrix Metallopeptidase 9 (MMP9) Biomarker Activity (AID 2283074); settings: primary human keratinocytes with fibroblasts; actives raise or lower the signal;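 as to AC50: MMP9 protein level quantified by ELISA in the co-culture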
In short: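 ELISA read-out of MMP-9 at 24 h post-dosing in a co-culture of human skin keratinocytes and foreskin fibroblasts. Gain or loss of signal was fitted in both directions against DMSO.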

[4] = read-out: urokinase plasminogen activator (uPA), PLAU (gene 5328); test: BSK_KF3CT_uPA: BioMAP Diversity Plus: KF3CT Assay for urokinase plasminogen activator (uPA) Biomarker Activity (AID 2283075); settings: primary human keratinocytes with fibroblasts; actives raise or lower the signal
In short: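 Skin co-culture (keratinocytes + foreskin fibroblasts), human primary; 24 h post-dose; uPA by ELISA; gain/loss fit vs DMSO baseline.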

CD40, CD40 (gene 958) = test: BSK_LPS_CD40: BioMAP Diversity Plus: LPS Assay for CD40 Biomarker Activity (AID 2283076); settings: primary human HUVEC with PBMC; actives raise or lower the signal
In short: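 CD40 signal, measured by ELISA, is fitted in both directions relative to DMSO vehicle. The system is an LPS-driven human vascular primary co-culture of endothelial cells and PBMC, sampled 24 h after compound addition.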

[5] = read-out: E-selectin (Homo sapiens) (UniProt P16581); test: BSK_LPS_Eselectin: BioMAP Diversity Plus: LPS Assay for Eselectin Biomarker Activity (AID 2283077); settings: primary human HUVEC with PBMC; actives raise or lower the signal
In short: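 Signal of E-selectin, detected by ELISA, served as the endpoint; cells were umbilical vein endothelium with PBMC, read 24 h after treatment. DMSO defined baseline, and both increases and decreases were fitted.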

[6] = read-out: Interleukin-8 (IL8), CXCL8 (gene 3576); test: BSK_LPS_IL8: BioMAP Diversity Plus: LPS Assay for Interleukin-8 (IL8) Biomarker Activity (AID 2283078); settings: primary human HUVEC with PBMC; actives raise or lower the signal
In short: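 Endothelial cells and PBMC from human donors are co-cultured, treated with chemicals and LPS, then assayed for IL-8 by ELISA after 24 h. Parallel SRB staining (0.1% SRB after 10% TCA fixation, 560 nm) flags cytotoxicity.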

[7] = BSK_LPS_SRB: Viability Assessment in the BioMAP Diversity Plus: LPS Assay (AID 2283079); settings: primary human HUVEC with PBMC;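 also: total protein by sulforhodamine B absorbance as a cytotoxicity measure; measured one day after compound addition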
In short: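 Overt cytotoxicity was gauged by sulforhodamine B total-protein staining in a primary human vascular endothelial and mononuclear cell co-culture 24 h post-dosing. Activity was fitted in both directions relative to DMSO.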

[8] = read-out: Interleukin-1 alpha (IL1a), IL1A (gene 3552); test: BSK_LPS_IL1a: BioMAP Diversity Plus: LPS Assay for Interleukin-1 alpha (IL1a) Biomarker Activity (AID 2283080); settings: primary human HUVEC with PBMC; actives raise or lower the signal
In short: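 Measured: IL-1 alpha via ELISA at 24 h in LPS-activated human umbilical vein endothelium–PBMC co-culture. Baseline: DMSO, bidirectional fitting.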

[9] = read-out: Monocyte Chemoattractant Protein-1 (MCP1), CCL2 (gene 6347); test: BSK_LPS_MCP1: BioMAP Diversity Plus: LPS Assay for Monocyte Chemoattractant Protein-1 (MCP1) Biomarker Activity (AID 2283081); settings: primary human HUVEC with PBMC; actives raise or lower the signal;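 as to AC50: secreted MCP-1 protein quantified by ELISA in culture supernatant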
In short: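 LPS-stimulated HUVEC/PBMC co-culture; chemical, 24 h; MCP-1 by ELISA; bidirectional fit vs DMSO; cytotoxicity via SRB (0.1% stain, 10% TCA fix, 560 nm) in parallel wells.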

Measured: AC50

E-selectin (Homo sapiens), sequence (P16581 whole entry, looked up): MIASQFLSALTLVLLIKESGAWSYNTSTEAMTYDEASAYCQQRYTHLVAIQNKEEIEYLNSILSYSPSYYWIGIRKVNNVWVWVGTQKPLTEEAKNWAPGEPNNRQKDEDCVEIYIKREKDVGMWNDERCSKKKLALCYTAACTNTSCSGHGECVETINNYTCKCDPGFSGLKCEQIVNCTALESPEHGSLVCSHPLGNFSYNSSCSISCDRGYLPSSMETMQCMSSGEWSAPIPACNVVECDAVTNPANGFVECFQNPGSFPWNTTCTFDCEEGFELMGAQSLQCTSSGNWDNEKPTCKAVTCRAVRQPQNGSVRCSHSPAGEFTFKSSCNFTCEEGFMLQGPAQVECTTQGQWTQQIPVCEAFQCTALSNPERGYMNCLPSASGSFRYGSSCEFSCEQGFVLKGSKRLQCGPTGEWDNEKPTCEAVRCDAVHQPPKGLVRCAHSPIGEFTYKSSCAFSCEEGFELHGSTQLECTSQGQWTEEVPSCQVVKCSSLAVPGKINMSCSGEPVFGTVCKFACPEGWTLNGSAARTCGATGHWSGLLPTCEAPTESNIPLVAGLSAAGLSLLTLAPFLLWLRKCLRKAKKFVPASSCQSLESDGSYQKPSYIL

C#CCOC(=O)[C@@H](C)Oc1ccc(Oc2ncc(Cl)cc2F)cc1
inactive: [1] | [2] | [3] | [4] | CD40, CD40 (gene 958) | [5] | [6] | [7] | [8] | [9]

CCOC(=O)c1ccc(O)cc1
inactive: [1] | [2] | [4] | CD40, CD40 (gene 958) | [5] | [6] | [7] | [8] | [9]

CCCN(CCC)C(=O)SCC
inactive: [1] | [2] | [3] | [4] | CD40, CD40 (gene 958) | [6] | [7] | [8] | [9]

CCCCCCC(C)OC(=O)COc1nc(F)c(Cl)c(N)c1Cl (stereo unspecified)
active: [1] 31.3 µM | [4] 20 µM | CD40, CD40 (gene 958) 29.9 µM | [5] 30.7 µM | [6] 36.8 µM | [7] 38.4 µM | [9] 31 µM
inactive: [2]

CC(=O)S[C@@H]1CC2=CC(=O)CC[C@]2(C)[C@H]2CC[C@@]3(C)[C@@H](CC[C@@]34CCC(=O)O4)[C@H]12
active: CD40, CD40 (gene 958) 25 µM | [6] 15.9 µM | [7] 20.9 µM | [8] 12.4 µM
inactive: [1] | [2] | [4]

O=C(O)c1ccccc1
inactive: [1] | [2] | [3] | [4] | CD40, CD40 (gene 958) | [6] | [7] | [8] | [9]

CCNc1nc(N)nc(Cl)n1
inactive: [1] | [2] | [4] | CD40, CD40 (gene 958) | [5] | [6] | [7] | [8] | [9]

O=C(O)C1(C(=O)Nc2ccc(Cl)cc2Cl)CC1
inactive: [1] | [2] | [4] | CD40, CD40 (gene 958) | [5] | [6] | [7] | [8] | [9]

CCCCOCCOCCOCc1cc2c(cc1CCC)OCO2
inactive: [1] | [2] | [3] | [4] | [5] | [8] | [9]
active: CD40, CD40 (gene 958) 20 µM | [6] 13.3 µM | [7] 12.1 µM

OB(O)O
inactive: [1] | [2] | [3] | [4] | CD40, CD40 (gene 958) | [6] | [7] | [8] | [9]

COC(=O)c1ccc(I)cc1S(=O)(=O)NC(=O)Nc1nc(C)nc(OC)n1
inactive: [1] | [2] | [3] | [4] | CD40, CD40 (gene 958) | [6] | [7] | [8] | [9]

S=C([S-])NCCNC(=S)[S-].[Mn+2]
inactive: [1] | [2] | [4] | CD40, CD40 (gene 958) | [6] | [7] | [8] | [9]
active: [3] 36.6 µM | [5] 7.58 µM

CCOC(=O)COc1cc(-n2ncc(C(F)(F)F)c(C)c2=O)c(F)cc1Cl
inactive: [1] | [2] | [3] | [4] | CD40, CD40 (gene 958) | [6] | [7] | [8] | [9]

COc1nc(C)nc(NC(=O)NS(=O)(=O)c2ccccc2OCCCl)n1
inactive: [1] | [2] | [3] | [4] | CD40, CD40 (gene 958) | [6] | [7] | [8] | [9]
